# Laboratory results reported in PubChem BioAssay AID540327 (National Center for Advancing Translational Sciences (NCATS), 2011).
# Some of the results follow. Results filed as inconclusive are left out. Active and inactive are the calls of the source. Calls come from the whole dose curve; as a rule, active = well fitted inhibition curve with a large enough effect; inconclusive = small, poorly fitted or top-dose-only effect; inactive = flat fitted curve, though single readings scatter.
# Target: Ubiquitin carboxyl-terminal hydrolase 1 (Homo sapiens) (UniProt O94782)
# Assay: Inhibitors of USP1/UAF1: Hit Validation in Primary Assay
# Details: Ub-Rhodamine cleavage, fluorescence kinetic read
# Excerpt: Deubiquitinating enzymes (DUBs) are a class of enzymes that can cleave isopeptide bond formed between the C-terminal carboxylate of ubiquitin and a lysine side-chain amino group on the target protein. Among them, ubiquitin specific proteases (USPs) constitute the largest DUB family. Human USPs are emerging as promising targets for pharmacological intervention because of their connection to a number of human diseases, including prostate, colon and breast cancer (1, 2), pediatric acute lymphoblastic leukemia (3), and familial cylindromatosis (4). The advantage of inhibiting USPs lies in the potential specificity of therapeutic intervention that can lead to better efficacy and reduce nonspecific side effects. […] This miniaturized assay has a fluorescent read-out and is used to screen the NIH Molecular Libraries Small Molecule Repository (MLSMR) in order to identify a small molecule that inhibits USP1. […]
# 3 microliters of reagents (buffer in columns 3 and 4 as negative control and 1nM USP1/UAF1 complex in columns 1, 2, and 5-48) are dispensed into Greiner black solid bottom 1536-well assay plates. […] The plates are immediately centrifuged at 1000 rpm for 15 seconds, and subsequently transferred to a ViewLux high-throughput CCD imager (PerkinElmer) wherein kinetic measurements of fluorescence are acquired using 480 nm excitation/540 nm emission filter set (6 reads every 60 seconds, see Table 1). […]
# Chain of Ubiquitin carboxyl-terminal hydrolase 1 (Homo sapiens) (O94782 whole entry, looked up): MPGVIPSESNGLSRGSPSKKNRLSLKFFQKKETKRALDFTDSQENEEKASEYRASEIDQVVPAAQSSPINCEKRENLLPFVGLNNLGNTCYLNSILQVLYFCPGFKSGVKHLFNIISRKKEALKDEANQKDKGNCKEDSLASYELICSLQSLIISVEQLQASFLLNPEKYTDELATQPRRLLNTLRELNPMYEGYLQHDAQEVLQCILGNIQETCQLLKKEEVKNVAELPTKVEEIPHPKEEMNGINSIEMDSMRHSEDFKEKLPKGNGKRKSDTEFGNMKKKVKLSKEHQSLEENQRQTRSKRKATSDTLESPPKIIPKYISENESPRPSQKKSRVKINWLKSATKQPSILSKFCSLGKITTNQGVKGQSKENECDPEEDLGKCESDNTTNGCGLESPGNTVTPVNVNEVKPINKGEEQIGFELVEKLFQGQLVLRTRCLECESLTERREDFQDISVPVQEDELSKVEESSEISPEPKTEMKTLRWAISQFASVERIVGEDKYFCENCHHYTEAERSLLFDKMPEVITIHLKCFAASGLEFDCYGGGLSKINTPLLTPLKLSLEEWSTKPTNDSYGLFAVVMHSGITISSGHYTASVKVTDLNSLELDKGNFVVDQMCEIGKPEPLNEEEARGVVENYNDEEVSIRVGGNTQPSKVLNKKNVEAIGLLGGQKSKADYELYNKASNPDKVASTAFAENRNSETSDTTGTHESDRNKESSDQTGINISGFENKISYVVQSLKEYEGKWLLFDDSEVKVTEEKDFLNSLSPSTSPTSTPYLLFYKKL
structure (smiles),measurement,value
CC(=O)c1c(O)c(C)c(O)c(Cc2c(O)c3c(c(C(=O)/C=C/c4ccccc4)c2O)OC(C)(C)C=C3)c1O,Potency,41.8 µM (active)
